Data: the supplement of paper PMC11001985

The targets below were run with C#CCNC(=O)CCSSCCC(=O)NCCc1ccc(C=O)c(C=O)c1 (assay: lysine labeling ratio R10:1 (500 µM / 50 µM probe), SILAC-ABPP in living cells; higher = lower intrinsic lysine reactivity toward the probe, active = 2 or less). Settings: HeLa; probe concentrations 500 vs 50 µM.
How it was run: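 Each lysine carries an R value: the filtered median of MS1 peptide ratios of high probe to low probe, with the median then taken over forward and reverse replicates. These came from living SILAC light and heavy HeLa cells in PBS at room temperature labelled with an alkyne-tagged, disulfide-linked lysine probe at 500 µM or 50 µM, in forward and reverse swaps. The lysates were mixed, clicked to biotin-azide, trypsin-digested, captured on neutravidin, released by DTT, alkylated and run by LC-MS/MS on a TIMS-TOF Pro. The highest value allowed is 20.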

Sequence of UniProt Q9P2B2 (Q9P2B2 whole entry): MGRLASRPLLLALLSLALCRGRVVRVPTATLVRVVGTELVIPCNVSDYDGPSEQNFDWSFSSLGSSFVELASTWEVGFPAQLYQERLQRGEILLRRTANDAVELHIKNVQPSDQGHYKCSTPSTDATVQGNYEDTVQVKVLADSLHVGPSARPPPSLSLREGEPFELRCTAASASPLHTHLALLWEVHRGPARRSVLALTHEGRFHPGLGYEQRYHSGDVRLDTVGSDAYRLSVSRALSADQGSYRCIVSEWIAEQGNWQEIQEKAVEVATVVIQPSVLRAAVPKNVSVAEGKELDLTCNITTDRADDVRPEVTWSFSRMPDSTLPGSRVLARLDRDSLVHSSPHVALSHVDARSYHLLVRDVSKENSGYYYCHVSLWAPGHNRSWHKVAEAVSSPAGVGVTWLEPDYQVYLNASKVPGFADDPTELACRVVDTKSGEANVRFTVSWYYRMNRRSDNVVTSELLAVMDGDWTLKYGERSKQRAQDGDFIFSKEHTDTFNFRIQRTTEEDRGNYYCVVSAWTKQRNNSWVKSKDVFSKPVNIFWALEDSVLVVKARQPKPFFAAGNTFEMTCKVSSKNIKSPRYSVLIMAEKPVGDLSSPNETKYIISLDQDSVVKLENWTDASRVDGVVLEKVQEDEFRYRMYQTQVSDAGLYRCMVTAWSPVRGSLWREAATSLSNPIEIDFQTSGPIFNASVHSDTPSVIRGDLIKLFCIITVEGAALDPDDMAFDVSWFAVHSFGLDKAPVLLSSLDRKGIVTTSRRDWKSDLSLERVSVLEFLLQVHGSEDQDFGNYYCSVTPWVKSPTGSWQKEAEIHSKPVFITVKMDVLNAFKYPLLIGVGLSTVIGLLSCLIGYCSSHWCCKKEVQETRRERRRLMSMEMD
Sequence of UniProt P01024 (P01024 whole entry): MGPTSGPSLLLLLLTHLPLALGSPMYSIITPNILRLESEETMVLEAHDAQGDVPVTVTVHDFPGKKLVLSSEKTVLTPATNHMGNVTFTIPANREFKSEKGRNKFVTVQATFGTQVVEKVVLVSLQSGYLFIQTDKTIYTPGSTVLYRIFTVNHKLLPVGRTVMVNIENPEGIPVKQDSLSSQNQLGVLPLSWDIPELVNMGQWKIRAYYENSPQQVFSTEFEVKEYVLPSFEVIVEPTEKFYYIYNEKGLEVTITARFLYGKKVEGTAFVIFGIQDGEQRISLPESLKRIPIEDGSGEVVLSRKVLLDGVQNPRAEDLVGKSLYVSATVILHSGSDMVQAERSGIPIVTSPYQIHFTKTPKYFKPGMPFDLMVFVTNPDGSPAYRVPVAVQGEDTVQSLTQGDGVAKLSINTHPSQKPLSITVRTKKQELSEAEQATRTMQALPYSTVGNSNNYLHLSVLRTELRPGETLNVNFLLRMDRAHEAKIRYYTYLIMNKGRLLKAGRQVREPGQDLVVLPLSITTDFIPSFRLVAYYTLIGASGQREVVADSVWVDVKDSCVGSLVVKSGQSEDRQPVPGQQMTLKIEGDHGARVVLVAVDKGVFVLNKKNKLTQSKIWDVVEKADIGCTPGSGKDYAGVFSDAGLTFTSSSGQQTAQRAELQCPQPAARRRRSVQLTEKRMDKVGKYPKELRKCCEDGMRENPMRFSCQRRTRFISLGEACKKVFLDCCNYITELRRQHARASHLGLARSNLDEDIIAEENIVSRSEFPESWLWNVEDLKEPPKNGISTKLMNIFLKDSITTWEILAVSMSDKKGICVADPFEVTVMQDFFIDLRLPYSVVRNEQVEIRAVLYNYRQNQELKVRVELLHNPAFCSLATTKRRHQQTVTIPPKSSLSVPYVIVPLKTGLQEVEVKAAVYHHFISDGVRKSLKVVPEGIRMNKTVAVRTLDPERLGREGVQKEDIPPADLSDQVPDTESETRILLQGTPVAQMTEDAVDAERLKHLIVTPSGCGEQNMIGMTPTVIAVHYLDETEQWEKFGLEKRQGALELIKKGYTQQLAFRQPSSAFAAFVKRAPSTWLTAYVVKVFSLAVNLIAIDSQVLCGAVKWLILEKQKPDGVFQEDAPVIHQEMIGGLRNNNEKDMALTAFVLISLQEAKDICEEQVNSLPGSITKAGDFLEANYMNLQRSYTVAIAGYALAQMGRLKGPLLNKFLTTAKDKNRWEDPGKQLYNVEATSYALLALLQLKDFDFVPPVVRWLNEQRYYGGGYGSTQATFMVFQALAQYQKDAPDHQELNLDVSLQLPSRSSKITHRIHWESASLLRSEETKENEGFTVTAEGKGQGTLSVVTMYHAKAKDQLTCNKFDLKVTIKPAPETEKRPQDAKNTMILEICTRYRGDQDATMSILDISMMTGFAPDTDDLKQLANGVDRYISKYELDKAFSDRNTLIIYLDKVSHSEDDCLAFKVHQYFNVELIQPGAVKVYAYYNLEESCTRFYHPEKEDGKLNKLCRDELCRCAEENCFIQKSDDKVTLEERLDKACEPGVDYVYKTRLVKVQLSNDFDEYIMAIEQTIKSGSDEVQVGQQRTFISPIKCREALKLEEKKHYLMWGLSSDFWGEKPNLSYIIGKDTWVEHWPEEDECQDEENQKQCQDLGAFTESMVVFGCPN
Sequence of UniProt Q9UJS0 (Q9UJS0 whole entry): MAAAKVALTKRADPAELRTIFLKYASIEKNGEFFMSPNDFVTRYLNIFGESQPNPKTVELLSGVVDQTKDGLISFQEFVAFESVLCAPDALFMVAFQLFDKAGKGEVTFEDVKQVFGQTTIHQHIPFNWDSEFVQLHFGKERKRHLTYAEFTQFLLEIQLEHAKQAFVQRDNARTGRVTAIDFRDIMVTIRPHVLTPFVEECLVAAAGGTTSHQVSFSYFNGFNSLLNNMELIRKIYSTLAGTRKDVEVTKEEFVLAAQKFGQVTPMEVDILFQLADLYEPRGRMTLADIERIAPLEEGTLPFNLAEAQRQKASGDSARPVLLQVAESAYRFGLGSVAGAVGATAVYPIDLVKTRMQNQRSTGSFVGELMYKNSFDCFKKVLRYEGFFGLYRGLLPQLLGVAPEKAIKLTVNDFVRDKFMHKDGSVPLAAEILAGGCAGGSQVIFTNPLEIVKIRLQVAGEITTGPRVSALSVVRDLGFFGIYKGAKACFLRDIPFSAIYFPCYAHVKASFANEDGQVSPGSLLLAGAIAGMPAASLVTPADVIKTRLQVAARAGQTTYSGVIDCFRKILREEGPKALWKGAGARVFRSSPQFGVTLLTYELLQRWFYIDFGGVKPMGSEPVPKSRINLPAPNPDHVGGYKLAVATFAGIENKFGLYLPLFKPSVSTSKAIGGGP
Sequence of UniProt O14786 (O14786 whole entry): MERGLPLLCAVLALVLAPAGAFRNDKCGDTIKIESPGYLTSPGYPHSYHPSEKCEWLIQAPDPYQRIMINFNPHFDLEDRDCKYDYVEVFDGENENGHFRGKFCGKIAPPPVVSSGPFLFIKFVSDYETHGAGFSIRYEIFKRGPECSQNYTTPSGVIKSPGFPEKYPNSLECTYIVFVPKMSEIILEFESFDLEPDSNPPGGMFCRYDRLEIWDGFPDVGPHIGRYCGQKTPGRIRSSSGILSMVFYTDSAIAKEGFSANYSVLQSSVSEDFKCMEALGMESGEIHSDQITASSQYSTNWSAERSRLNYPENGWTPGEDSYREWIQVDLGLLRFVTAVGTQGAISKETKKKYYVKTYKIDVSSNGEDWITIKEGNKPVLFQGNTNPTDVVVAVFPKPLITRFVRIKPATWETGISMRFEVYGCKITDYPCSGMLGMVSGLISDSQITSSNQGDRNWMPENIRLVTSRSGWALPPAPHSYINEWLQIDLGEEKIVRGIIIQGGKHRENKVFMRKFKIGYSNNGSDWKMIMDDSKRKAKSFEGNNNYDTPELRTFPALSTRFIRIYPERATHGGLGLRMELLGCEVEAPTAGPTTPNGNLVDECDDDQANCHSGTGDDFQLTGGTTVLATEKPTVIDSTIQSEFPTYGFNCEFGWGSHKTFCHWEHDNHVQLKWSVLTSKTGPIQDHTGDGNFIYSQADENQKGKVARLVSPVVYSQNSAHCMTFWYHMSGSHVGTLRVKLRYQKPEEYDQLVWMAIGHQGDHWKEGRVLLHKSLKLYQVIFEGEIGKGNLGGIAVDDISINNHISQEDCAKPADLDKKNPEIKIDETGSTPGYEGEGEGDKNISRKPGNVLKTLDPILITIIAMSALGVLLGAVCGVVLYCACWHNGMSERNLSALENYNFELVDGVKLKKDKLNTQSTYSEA
Sequence of UniProt P60660 (P60660 whole entry): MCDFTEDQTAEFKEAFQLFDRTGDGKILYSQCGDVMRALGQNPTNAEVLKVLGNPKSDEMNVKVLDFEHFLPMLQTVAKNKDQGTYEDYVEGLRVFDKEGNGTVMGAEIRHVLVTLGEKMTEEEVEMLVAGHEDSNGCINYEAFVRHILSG
Sequence of UniProt P17844 (P17844 whole entry): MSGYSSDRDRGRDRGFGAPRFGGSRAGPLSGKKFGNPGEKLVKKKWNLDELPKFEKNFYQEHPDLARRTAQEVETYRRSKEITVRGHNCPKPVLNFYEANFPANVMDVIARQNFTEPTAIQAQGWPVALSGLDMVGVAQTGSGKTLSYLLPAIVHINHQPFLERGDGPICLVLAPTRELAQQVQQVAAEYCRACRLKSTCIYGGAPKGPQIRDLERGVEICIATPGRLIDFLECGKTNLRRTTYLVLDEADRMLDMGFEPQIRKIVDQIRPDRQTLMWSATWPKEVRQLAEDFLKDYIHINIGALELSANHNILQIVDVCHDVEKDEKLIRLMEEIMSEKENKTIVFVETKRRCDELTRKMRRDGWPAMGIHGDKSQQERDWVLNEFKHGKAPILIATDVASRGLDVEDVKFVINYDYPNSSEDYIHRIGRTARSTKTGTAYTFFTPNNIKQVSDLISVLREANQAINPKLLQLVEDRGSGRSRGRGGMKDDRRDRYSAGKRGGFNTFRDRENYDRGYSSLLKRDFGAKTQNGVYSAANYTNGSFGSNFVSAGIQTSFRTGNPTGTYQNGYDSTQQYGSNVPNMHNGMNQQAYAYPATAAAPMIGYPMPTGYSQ
Sequence of UniProt P60981 (P60981 whole entry): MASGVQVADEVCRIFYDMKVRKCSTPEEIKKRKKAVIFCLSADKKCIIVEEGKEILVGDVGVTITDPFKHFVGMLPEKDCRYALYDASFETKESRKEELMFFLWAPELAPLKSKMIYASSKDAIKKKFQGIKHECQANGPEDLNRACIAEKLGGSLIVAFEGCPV

Q: With UniProt P61978 (lysine site: K219) as the target, how does the “lysine labeling ratio R10:1” value read?
A: 0.79 (active)

Q: UniProt P60660 (lysine site: K81) was tested. Which “lysine labeling ratio R10:1” value did it give?
A: 3.44 (inactive)

Q: Which “lysine labeling ratio R10:1” value does the source give for “DDX5 (lysine site: K523) (UniProt P17844)” here?
A: 4.4 (inactive)

Q: How did the “lysine labeling ratio R10:1” value turn out when “AHNAK (lysine site: K326) (UniProt Q09666)” was run?
A: 1.7 (active)

Q: With “SPTAN1 (lysine site: K2052) (UniProt Q13813)” as the target, how does the “lysine labeling ratio R10:1” value read?
A: 3.09 (inactive)

Q: “MAP4 (lysine site: K959) (UniProt P27816)” was tested. Which “lysine labeling ratio R10:1” value did it give?
A: 3.23 (inactive)

Q: “DSG2 (lysine site: K561) (UniProt Q14126)” was tested. Which “lysine labeling ratio R10:1” value did it give?
A: 6.57 (inactive)

Q: With “TFRC (lysine site: K439) (UniProt P02786)” as the target, how does the “lysine labeling ratio R10:1” value read?
A: 2.93 (inactive)

Q: With “WDR1 (lysine site: K569) (UniProt O75083)” as the target, how does the “lysine labeling ratio R10:1” value read?
A: 5.89 (inactive)

Q: Which “lysine labeling ratio R10:1” value does the source give for “PAICS (lysine site: K286) (UniProt P22234)” here?
A: 1.42 (active)

Q: Which “lysine labeling ratio R10:1” value does the source give for “IQGAP1 (lysine site: K1389) (UniProt P46940)” here?
A: 5.25 (inactive)

Q: UniProt P62277 (lysine site: K9) was tested. Which “lysine labeling ratio R10:1” value did it give?
A: 2.44 (inactive)

Q: For “CD58 (lysine site: K60) (UniProt P19256)”, which “lysine labeling ratio R10:1” value is on record?
A: 6.36 (inactive)

Q: For “RAB2A (lysine site: K130) (UniProt P61019)”, which “lysine labeling ratio R10:1” value is on record?
A: 1.45 (active)

Q: With “STMN1 (lysine site: K126) (UniProt P16949)” as the target, how does the “lysine labeling ratio R10:1” value read?
A: 2.8 (inactive)

Q: With UniProt P62899 (lysine site: K70) as the target, how does the “lysine labeling ratio R10:1” value read?
A: 12.9 (inactive)

Q: For UniProt O60245 (lysine site: K713), which “lysine labeling ratio R10:1” value is on record?
A: 2.99 (inactive)

Q: How did the “lysine labeling ratio R10:1” value turn out when “SUB1 (lysine site: K68) (UniProt P53999)” was run?
A: 8.07 (inactive)

Q: “FAT4 (lysine site: K2570) (UniProt Q6V0I7)” was tested. Which “lysine labeling ratio R10:1” value did it give?
A: 3.02 (inactive)

Q: For “SPTBN1 (lysine site: K1684) (UniProt Q01082)”, which “lysine labeling ratio R10:1” value is on record?
A: 1.83 (active)

Q: For “IGF2R (lysine site: K1776) (UniProt P11717)”, which “lysine labeling ratio R10:1” value is on record?
A: 2.48 (inactive)

Q: Which “lysine labeling ratio R10:1” value does the source give for C3 (lysine site: K692) (UniProt P01024) here?
A: 7.71 (inactive)

Q: How did the “lysine labeling ratio R10:1” value turn out when “DSTN (lysine site: K92) (UniProt P60981)” was run?
A: 2.43 (inactive)

Q: With “NRP1 (lysine site: K407) (UniProt O14786)” as the target, how does the “lysine labeling ratio R10:1” value read?
A: 3.76 (inactive)

Q: Which “lysine labeling ratio R10:1” value does the source give for “S100A6 (lysine site: K47) (UniProt P06703)” here?
A: 6.34 (inactive)

Q: “RPL5 (lysine site: K27) (UniProt P46777)” was tested. Which “lysine labeling ratio R10:1” value did it give?
A: 1.97 (active)

Q: With “RUVBL2 (lysine site: K279) (UniProt Q9Y230)” as the target, how does the “lysine labeling ratio R10:1” value read?
A: 2.65 (inactive)

Q: Which “lysine labeling ratio R10:1” value does the source give for UniProt P61513 (lysine site: K13) here?
A: 1.64 (active)

Q: For “SLC25A13 (lysine site: K487) (UniProt Q9UJS0)”, which “lysine labeling ratio R10:1” value is on record?
A: 4.12 (inactive)

Q: With “PTGFRN (lysine site: K579) (UniProt Q9P2B2)” as the target, how does the “lysine labeling ratio R10:1” value read?
A: 2.67 (inactive)

Q: Which “lysine labeling ratio R10:1” value does the source give for “ILF3 (lysine site: K553) (UniProt Q12906)” here?
A: 4.76 (inactive)

Q: Which “lysine labeling ratio R10:1” value does the source give for “FASN (lysine site: K1704) (UniProt P49327)” here?
A: 2.46 (inactive)

Q: Which “lysine labeling ratio R10:1” value does the source give for “LRP1 (lysine site: K3803) (UniProt Q07954)” here?
A: 3.09 (inactive)

Q: How did the “lysine labeling ratio R10:1” value turn out when “FLNA (lysine site: K1801) (UniProt P21333)” was run?
A: 3.7 (inactive)

Q: How did the “lysine labeling ratio R10:1” value turn out when “TSPAN6 (lysine site: K179) (UniProt O43657)” was run?
A: 1.94 (active)

Q: How did the “lysine labeling ratio R10:1” value turn out when “PLS3 (lysine site: K52) (UniProt P13797)” was run?
A: 2.05 (inactive)

Q: How did the “lysine labeling ratio R10:1” value turn out when “PLXNA1 (lysine site: K868) (UniProt Q9UIW2)” was run?
A: 1.37 (active)

Q: With “TUFM (lysine site: K91) (UniProt P49411)” as the target, how does the “lysine labeling ratio R10:1” value read?
A: 2.38 (inactive)

Q: For “EGFR (lysine site: K538) (UniProt P00533)”, which “lysine labeling ratio R10:1” value is on record?
A: 5.46 (inactive)

Q: Which “lysine labeling ratio R10:1” value does the source give for “PTGFRN (lysine site: K632) (UniProt Q9P2B2)” here?
A: 11.6 (inactive)
